Laboratory results: PubChem BioAssay (EPA / NIEHS)
Records with an inconclusive call do not appear. The source made the active and inactive calls. Rule for the calls: active = hit-call score of the fitted dose curve at least 0.9, where 1 is the maximum; inconclusive = response in the unintended direction; inactive = score below 0.9.

Test: STM_H9_NormalizedViability: Cytotoxicity Assessment at 120 hours in the Stemina devTOX quickPredict H9 human embryonic stem cell (hESC)-based Assay (AID 2283784)
Description: STM_H9_viability utilizes undifferentiated H9 cells to measure cell viability.STM_H9_NormalizedViability is a component calculated in the STM_H9_viability assay. It measures cell viability using background corrected relative fluorescence units (RFU) value from the CellTiterFluor Assay normalized to the value of the 0.1% DMSO neutral control treatment (by 96-well plate)Data from the assay component STM_H9_Viability was analyzed at the assay endpoint STM_H9_Viability_Norm in the positive analysis fitting direction relative to DMSO as the negative control and baseline of activity. Using a type of viability reporter, loss-of-signal activity can be used to understand viability.
H9 hESCs maintained in a pluripotent state were exposed to test compound for 72h with chemical replenishment with media replacement every 24h. Cell-conditioned media from the final 24-h treatment period was collected for analysis of the targeted biomarker, and cell viability of the corresponding cell layer was assessed. The chemical library was tested in blinded fashion. Each test plate included 1uM Methotrexate (MTX; Selleck Chemicals, Houston, Texas) as a positive reference, 5 nM MTX as a negative reference, 0.1% DMSO as the neutral (vehicle) control, and sample-level media blanks.H9 cell-conditioned media from the final 24-h treatment period was collected for analysis of the targeted biomarker and cell viability was measured from the corresponding cell layer. Cell viability was measured using the CellTiter-Fluor assay (Promega, Madison, Wisconsin) based on proteolytic cleavage of a substrate to fluorescent signal proportional to the number of living cells. The cell viability Relative Fluorescence Unit (RFU) was background corrected and normalized to mean RFU of the neutral control (0.1% DMSO). The collected H9-cell-conditioned media samples were processed for targeted biomarker analysis as described (Palmer et al., 2013). Briefly, spent media samples were deproteinized (40% acetonitrile) and processed for UPLC-HRMS. Data acquisition was performed using 4 separate UPLC-HRMS systems, consisting of an Agilent 1290 Infinity LC system (Agilent Technologies) interfaced with an Agilent high-resolution mass spectrometer (models G6520A, G6520B, G6530A, and G6224A). A Waters Acquity UPLC BEH Amide column (2.1mm x 50mm, 1.7lm particle size; Waters, Milford, Massachusetts) maintained at 40C was applied for separation of metabolites using a 6.5min solvent gradient with 0.1% formic acid in water and 0.1% formic acid in acetonitrile (1.0ml/min flow rate). Data were acquired using MassHunter Acquisition software (version B 04.00, Agilent Technologies). The extracted ion chromatogram (EIC) areas for ORN, CYSS, and their respective spike-in C13-standards were determined using the Agilent MassHunter Quantitative Analysis software, version B.05.00 or newer (Agilent Technologies), and data were normalized as described in Palmer et al. (2017).

| SMILES | outcome | AC50 |
| --- | --- | --- |
| Nc1cccc2c(N)cccc12 | inactive | – |
| c1ccc2c(c1)ccc1ccccc12 | – | 79.9 µM (active) |
| N#C[C@@H]1CC(F)(F)CN1C(=O)CNC1CC2CCC(C1)N2c1ncccn1 (some centres not stated) | inactive | – |
| CCCCCCCCCCCCc1ccccc1S(=O)(=O)O | inactive | – |
| CN1CCN(c2ccccc2/C=C2\SCCN(c3ccc(Cl)c(Cl)c3)C2=O)CC1 | inactive | – |
| COc1ccc([N+](=O)[O-])cc1N | inactive | – |
| Cc1cc(CCN2CCN(c3nsc4ccccc34)CC2)cc2c1NC(=O)CC2(C)C | – | 6.3 µM (active) |
| CCc1ccc(CCOc2ccc(CC3SC(=O)NC3=O)cc2)nc1 (configuration not stated) | – | 55.8 µM (active) |
| CCN(CC)CCNc1ccc(CNC=O)c2sc3ccc(OC)cc3c(=O)c12 | – | 8.22 µM (active) |
| C[C@@H]1C[C@H]2[C@@H]3CCC4=CC(=O)C=C[C@]4(C)[C@@]3(F)[C@@H](O)C[C@]2(C)[C@@]1(O)C(=O)COP(=O)(O)O | – | 15.2 µM (active) |
| C#C[C@]1(O)CC[C@H]2[C@@H]3CCC4=CC(=O)CC[C@@H]4[C@H]3CC[C@@]21C | – | 82 µM (active) |
| CN1CCC[C@H]1c1cccnc1 | inactive | – |
